Experiment [1] in a line: TOX21_p53_BLA_p4_viability: Viability Assessment in the Tox21 HCT-116 p53 Agonism Beta-lactamase Assay, Phase 4 (AID 2283597; active means hit-call score of the fitted dose curve at least 0.9, where 1 is the maximum;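 further: hits lower the luminescence signal meaning cytotoxicity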). In a few lines:
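Cytotoxicity as reduced cellular ATP (CellTiter-Glo luminescence, 30 min room temperature), measured in the same wells following the CCF4 FRET p53 reading. Human HCT-116 cells received compounds in DMSO (217-fold dilution) for 16 h.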

A short description of experiment [2]: TOX21_p53_BLA_p5_viability: Viability Assessment in the Tox21 HCT-116 p53 Agonism Beta-lactamase Assay, Phase 5 (AID 2283600; active means hit-call score of the fitted dose curve at least 0.9, where 1 is the maximum). In a few lines:
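Viability came from CellTiter-Glo ATP luminescence, read after 30 min at room temperature. Before this, HCT-116 p53-bla cells (4000/well) had 16 hours of compound exposure at 37C, with DMSO stocks diluted 217-fold on transfer.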

Experiment [3] can be described thus: TOX21_TRB_BLA_Antagonist_Followup_viability: Viability Assessment in the Tox21 Thyroid Hormone Receptor beta Antagonism Beta-lactamase (BLA) Follow-Up Assay (AID 2283961; active means hit-call score of the fitted dose curve at least 0.9, where 1 is the maximum). In outline:
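ATP-based CellTiter-Glo luminescence (30 min, room temperature) run in the same wells as the TRβ-bla readout. Cells: GeneBLAzer HEK293T expressing GAL4-TRβ LBD, exposed 18 h at 37C to compounds at 11 concentrations in triplicate, stripped-serum medium.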

Experiment [4] in a line: ACEA_ER_AUC_viability: ACEA Biosciences xCELLigence Real-Time Cell Analysis on Estrogen Receptor Agonism for Viability (AID 2283782; active means hit-call score of the fitted dose curve at least 0.9, where 1 is the maximum;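 further: hit means loss of impedance signal meaning reduced cell growth or viability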). In outline:
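Continuous-exposure impedance cell analysis uses T-47D cells in charcoal-stripped serum, eight 1:4 dilutions topping at 100 uM final, biological duplicate. Area under the growth curve at 80 h is fitted against DMSO baseline.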

Experiment [5] in a line: TOX21_TRB_BLA_Agonist_Followup_viability: Viability Assessment in the Tox21 Thyroid Hormone Receptor beta Agonism Beta-lactamase (BLA) Follow-Up Assay (AID 2283956; active means hit-call score of the fitted dose curve at least 0.9, where 1 is the maximum). In a few lines: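 Viability was read as CellTiter-Glo luminescence in the same wells as the TRb-bla agonist read-out. HEK293T GAL4-TRb LBD cells were treated for 18 h (37C, 5% CO2) at 11 concentrations in triplicate. Fits were bidirectional versus DMSO baseline.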

The test system of experiment [6] is Thyroperoxidase (TPO), gene 54314. As to the kind of experiment: CCTE_Simmons_AUR_rTPO: CCTE's Amplex UltraRed Assay for Thyroperoxidase (TPO) Inhibition, Simmons Lab (AID 2283662; active means hit-call score of the fitted dose curve at least 0.9, where 1 is the maximum). In a few lines:
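Rat thyroid microsomes (5 ug protein) were incubated with test compound (8 concentrations, 5 nM–87.5 uM final, 0.5% DMSO), 25 uM Amplex UltraRed and 300 uM H2O2 in 200 mM phosphate buffer for 30 min at 37C in the dark; fluorescence read at 544/590 nm.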

The target in experiment [7] is Luciferin 4-monooxygenase (Photinus pyralis) (UniProt P08659). Description: CCTE_Simmons_QuantiLum_inhib_2: CCTE's Firefly Luciferase Inhibition Assay, Simmons Lab (AID 2283767; active means hit-call score of the fitted dose curve at least 0.9, where 1 is the maximum;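 on AC50: potency for inhibitors that lower luciferase luminescence relative to DMSO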). In outline: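 Eight-point titrations of each chemical, 5 nM–87.5 uM final in 0.5% DMSO, were run in three biological replicates against recombinant luciferase for 30 min at 37C. Bioluminescence signal loss, read on reagent injection, gave the inhibition endpoint.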
Chain of Luciferin 4-monooxygenase (Photinus pyralis) (P08659 whole entry, looked up): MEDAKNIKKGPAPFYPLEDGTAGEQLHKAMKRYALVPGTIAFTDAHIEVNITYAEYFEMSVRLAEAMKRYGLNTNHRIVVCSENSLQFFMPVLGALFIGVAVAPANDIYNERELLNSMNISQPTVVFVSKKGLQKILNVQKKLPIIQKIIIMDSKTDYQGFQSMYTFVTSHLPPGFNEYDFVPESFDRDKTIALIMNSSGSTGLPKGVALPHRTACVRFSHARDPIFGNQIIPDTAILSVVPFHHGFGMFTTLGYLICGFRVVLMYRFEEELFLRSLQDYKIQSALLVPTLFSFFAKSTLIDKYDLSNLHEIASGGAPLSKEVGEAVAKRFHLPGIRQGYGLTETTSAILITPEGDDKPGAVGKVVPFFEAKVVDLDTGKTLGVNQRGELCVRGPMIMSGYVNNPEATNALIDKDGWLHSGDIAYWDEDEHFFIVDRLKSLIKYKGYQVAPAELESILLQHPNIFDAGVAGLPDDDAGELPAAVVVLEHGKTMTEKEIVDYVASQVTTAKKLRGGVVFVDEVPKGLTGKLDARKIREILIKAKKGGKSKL

The next experiment deals with THRA (gene 7067) (UniProt P10827). Description: TOX21_TRA_COA_Agonist_Followup_ratio: Tox21 Thyroid Hormone Receptor alpha Agonism through Coactivator Recruitment Follow-Up Assay, Ratio (AID 2283948). In a few lines: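 Cell-free TR-FRET coactivator recruitment: GST-tagged TRα LBD (2.5 nM) with 0.10% BSA was incubated with compound, then fluorescein-SRC-2 peptide (200 nM) and Tb-anti-GST antibody (2 nM) added. 520:495 nm ratio normalized to DMSO (0%) and T3 (100%).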
Chain of THRA (gene 7067) (P10827 whole entry, looked up, the tested form may be a part): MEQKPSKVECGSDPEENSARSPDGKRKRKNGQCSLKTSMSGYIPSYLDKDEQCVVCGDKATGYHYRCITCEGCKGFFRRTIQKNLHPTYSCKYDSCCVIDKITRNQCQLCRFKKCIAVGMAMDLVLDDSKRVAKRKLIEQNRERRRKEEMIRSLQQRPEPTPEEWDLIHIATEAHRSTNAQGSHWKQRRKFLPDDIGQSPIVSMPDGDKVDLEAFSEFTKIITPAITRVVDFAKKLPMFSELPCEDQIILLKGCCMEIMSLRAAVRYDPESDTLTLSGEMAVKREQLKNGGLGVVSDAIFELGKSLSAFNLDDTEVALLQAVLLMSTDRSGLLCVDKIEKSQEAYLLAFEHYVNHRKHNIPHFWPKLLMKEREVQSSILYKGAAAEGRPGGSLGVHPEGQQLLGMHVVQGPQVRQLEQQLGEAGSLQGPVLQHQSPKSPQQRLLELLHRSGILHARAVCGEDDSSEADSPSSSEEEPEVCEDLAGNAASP

Experiment [8] deals with THRB (gene 7068) (UniProt P10828). Description: TOX21_TRB_BLA_Agonist_Followup_ratio: Tox21 Thyroid Hormone Receptor beta Agonism Beta-lactamase (BLA) Follow-Up Assay, Ratio (AID 2283954; active means hit-call score of the fitted dose curve at least 0.9, where 1 is the maximum). In outline:
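Agonist mode: compounds (11-point, triplicate) incubated 18 h with HEK293T cells carrying GAL4-DBD/human TRβ-LBD and UAS-β-lactamase. Blue/green (460/530 nm) FRET ratio read after 2 h CCF4-AM loading; CellTiter-Glo viability run in the same plates.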

For experiment [9] the target is unchanged. As to the kind of experiment: TOX21_TRB_COA_Agonist_Followup_ratio: Tox21 Thyroid Hormone Receptor beta Agonism through Coactivator Recruitment Follow-Up Assay, Ratio (AID 2283963). In outline: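 Signal is the 520/495 nm emission ratio (excitation 340 nm), scaled between DMSO-only wells as 0% and T3 wells as 100%. It reflects fluorescein-labeled SRC-2 peptide recruitment to GST-TRβ ligand-binding domain detected via terbium anti-GST antibody.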

Experiment [10] concerns the target Retinoic acid receptor RXR-alpha (Homo sapiens) (UniProt P19793). As to the kind of experiment: TOX21_TR_RXR_BLA_Agonist_Followup_ratio: Tox21 Thyroid Hormone Receptor beta Retinoid X Receptor alpha (RXRa) Agonism Beta-lactamase (BLA) Follow-Up Assay, Ratio (AID 2283968; active means hit-call score of the fitted dose curve at least 0.9, where 1 is the maximum). In a few lines: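 Agonism is scored as an increase in the 460:530 nm beta-lactamase substrate ratio over DMSO in RXRa-UAS-bla HEK293T cells exposed for 16 h to 11 compound concentrations.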

A short description of experiment [11]: CCTE_Shafer_MEA_acute_per_burst_spike_number_mean: CCTE's Neural Acute Assay for Average Number of Spikes Per Burst, Shafer Lab (AID 2284015).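 Further: hits are decreases in mean spikes per burst versus baseline.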 In a few lines: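 Percent change in mean spikes per single-electrode burst is compared between a 40 min baseline and a 40 min recording with compound (0.03-40 uM). Cultures were rat cortical neurons on MEA plates at DIV 13 or 15, recorded at 37 C, with DMSO as the negative control.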

A short description of experiment [12]: CCTE_Shafer_MEA_acute_interburst_interval_mean: CCTE's Neural Acute Assay for Mean Interburst Interval, Shafer Lab (AID 2284016).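 Further: percent change of mean interburst interval versus each well's own pre-dose baseline; curves fitted for decrease in interburst interval relative to DMSO.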 In a few lines: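 Percent change in mean single-electrode interburst interval was calculated per well from 40 min recordings before and after compound (0.03-40 uM). Recordings were made at 37 C on rat cortical cultures at DIV 13 or 15, with spikes detected at 8x rms threshold.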

The nature of experiment [13]: CCTE_Shafer_MEA_acute_burst_percentage_mean: CCTE's Neural Acute Assay for Percentage of Spikes in a Burst, Shafer Lab (AID 2284017).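 On AC50: curve fitted for loss of signal so potency reflects decreased burst percentage.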 In a few lines: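 Well-level mean burst percentage from a 40-min recording after compound (0.03-40 uM) expressed as percent change from a 40-min baseline at 37C. Cultures: primary rat cortical neurons on MEA, dosed on DIV 13 or 15; fitted downward relative to DMSO.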

Experiment [14] can be described thus: CCTE_Shafer_MEA_acute_burst_percentage_std: CCTE's Neural Acute Assay for Standard Deviation of Burst Percentage, Shafer Lab (AID 2284018).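 Further: fitted in the negative direction so actives lower burst percentage SD.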 In a few lines: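 Primary rat cortical neurons on 16-electrode MEA wells were recorded 40 min at baseline (DIV 13 or 15), then 40 min after compound (0.03-40 uM), at 37 C. Well value is SD across electrodes of spikes-in-bursts/total spikes; endpoint is percent change, DMSO-referenced.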

Experiment [15] can be described thus: CCTE_Shafer_MEA_acute_per_network_burst_electrodes_number_mean: CCTE's Neural Acute Assay for Mean Number of Electrodes in a Network Burst, Shafer Lab (AID 2284021).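 Further: curves fitted for decreases only so hits reduce electrodes per burst.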 In a few lines: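 Percent change from baseline was computed as mean electrode count per network burst, comparing 40 min recordings before and during compound (0.03-40 uM) exposure. Cultures were rat cortical neurons at DIV 13 or 15, recorded on MEAs at 37 C with an adaptive 8x rms threshold.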

Experiment [16] is described as follows: CCTE_Shafer_MEA_acute_network_burst_percentage: CCTE's Neural Acute Assay for Percentage of Network Bursts, Shafer Lab (AID 2284022).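 Further: curves fitted for loss so actives lower network burst percentage.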 In a few lines: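 Network burst percentage (spikes in network bursts divided by total spikes) recorded at 37 C over 40 min baseline and 40 min after compound, 0.03-40 uM, in rat cortical cultures at DIV 13 or 15. Analysed as percent change from baseline versus DMSO.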

Experiment [17] can be described thus: CCTE_Shafer_MEA_acute_cross_correlation_area: CCTE's Neural Acute Assay for Area of Cross Correlation, Shafer Lab (AID 2284024).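 Further: area under pooled inter-electrode spike cross-correlation near zero lag as percent change from own baseline; curves fitted for loss of cross-correlation area so actives lower synchrony.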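 On outcome: rat primary cortical neuron networks on 48-well MEA at DIV 13 or 15 with 40 min exposure.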 In a few lines: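 Percent change in well-wide cross-correlation area (window around zero lag) between 40 min baseline and 40 min post-compound recordings, 37 C; rat cortical cultures on MEA at DIV 13 or 15, dosed 0.03-40 uM, wells needing >/= 10 active electrodes.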

A short description of experiment [18]: CCTE_Shafer_MEA_acute_synchrony_index: CCTE's Neural Acute Assay for Synchrony, Shafer Lab (AID 2284027).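 Further: network synchrony index of spontaneous spiking in primary rat cortical neurons on MEAs; fitted for loss of signal so actives lower synchrony relative to DMSO.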 In outline: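 Acute exposure of rat primary cortical neurons (DIV 13 or 15) at 0.03-40 uM. Synchrony index, 40 min before vs after, as % change relative to DMSO control.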
Experiment [19] is described as follows: CCTE_Shafer_MEA_acute_LDH: CCTE's Lactate Dehydrogenase Assay for Cytotoxicity in the Neural Acute Assay, Shafer Lab (AID 2284086; active means hit-call score of the fitted dose curve at least 0.9, where 1 is the maximum;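 further: active means LDH release rises above DMSO vehicle level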). In outline: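 Cytotoxicity readout: spectrophotometric LDH activity in supernatant of rat primary cortical neurons, post-plating day 13 or 15, sampled after 40 min compound exposure; signal gain relative to DMSO baseline.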

Results filed as inconclusive are left out. Calls of active or inactive are those of the source. How the source made its calls, unless noted: active means hit-call score of the fitted dose curve at least 0.9, where 1 is the maximum; inactive means score below 0.9.

One may read the AC50 as the concentration giving half of the maximal activity seen.

Chain of THRB (gene 7068) (P10828 whole entry, looked up, the tested form may be a part): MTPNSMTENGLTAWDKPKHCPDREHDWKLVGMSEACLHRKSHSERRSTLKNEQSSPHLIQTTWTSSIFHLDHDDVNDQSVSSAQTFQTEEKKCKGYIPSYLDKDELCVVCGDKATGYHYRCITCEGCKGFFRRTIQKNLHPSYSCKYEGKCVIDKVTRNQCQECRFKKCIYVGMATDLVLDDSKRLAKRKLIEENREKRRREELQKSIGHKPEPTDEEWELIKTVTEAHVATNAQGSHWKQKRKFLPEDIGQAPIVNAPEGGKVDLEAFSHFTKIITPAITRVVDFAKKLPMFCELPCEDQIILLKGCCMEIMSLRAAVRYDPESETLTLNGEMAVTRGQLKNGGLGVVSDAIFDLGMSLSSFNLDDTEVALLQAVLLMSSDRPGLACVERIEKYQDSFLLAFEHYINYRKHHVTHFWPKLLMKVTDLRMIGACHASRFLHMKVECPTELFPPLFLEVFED
Chain of Retinoic acid receptor RXR-alpha (Homo sapiens) (P19793 whole entry, looked up): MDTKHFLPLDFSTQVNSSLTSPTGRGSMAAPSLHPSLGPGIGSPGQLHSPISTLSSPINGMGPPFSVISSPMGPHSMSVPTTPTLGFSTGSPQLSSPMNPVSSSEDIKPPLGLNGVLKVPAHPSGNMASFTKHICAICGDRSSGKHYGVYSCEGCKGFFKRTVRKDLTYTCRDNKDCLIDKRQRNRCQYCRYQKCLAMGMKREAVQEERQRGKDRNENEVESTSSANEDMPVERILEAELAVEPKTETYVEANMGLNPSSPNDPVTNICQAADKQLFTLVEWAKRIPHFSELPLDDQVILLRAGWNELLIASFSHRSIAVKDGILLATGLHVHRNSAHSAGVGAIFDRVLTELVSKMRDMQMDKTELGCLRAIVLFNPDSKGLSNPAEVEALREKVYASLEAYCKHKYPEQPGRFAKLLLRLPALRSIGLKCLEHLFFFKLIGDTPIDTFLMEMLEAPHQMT

With `COc1ccc2c3c1O[C@H]1[C@@H](O)C=C[C@H]4[C@@H](C2)N(C)CC[C@@]341`, the compound was called inactive in [1].
In the case of `NC(=O)c1cc([N+](=O)[O-])cc([N+](=O)[O-])c1`, in [2], the compound was classed as inactive.
Still for that read-out and setting: to `NC(=O)OCCCc1ccccc1` belongs “inactive”; to `CN(CCO)CCO`, “inactive”.
As for `CCCCCCCCCCn1cc[n+](C)c1`, in [3], the AC50 was 7880 nM (active).
Consider `CC(C)=CC1C(C(=O)OC(C#N)c2cccc(Oc3ccccc3)c2)C1(C)C` (centres undefined), for which the result in [4] was inactive.
In the case of `Oc1ccccc1`, the compound was classed as inactive in [5].
In the case of `CC(C)(C)c1cc(C(C)(C)C)c(O)c(C(C)(C)C)c1`, the result in [5] was inactive.
On to `COc1ccn(C)c(=O)c1C#N`, for which the compound was called inactive in experiment [6] and in [7].
As to `O=C(O)CCCCCCNC1c2ccccc2CCc2ccccc21`, the AC50 is 23800 nM (active) with THRA (gene 7067) and 13200 nM (active) in the experiment with THRB (gene 7068) [9]. Also, the result (with THRB (gene 7068) [8]; in experiment [10]) was inactive.
On to `CCn1cc[n+](C)c1`, for which the result (with THRA (gene 7067); with THRB (gene 7068) [8]; in the experiment with THRB (gene 7068) [9]; in [10]) was inactive.
As for `Cc1ccc2cc3c(ccc4ccccc43)c3c2c1CC3`, the result in experiment [6] was inactive. Moreover, in [7], the AC50 was 263 nM (active).
`CP(=O)(O)CC[C@H](N)C(=O)O`: the outcome in experiment [11], in [12], in experiment [13], in experiment [14], in [15] and in experiment [16] was inactive. Also, the compound was called inactive in [17], in experiment [18] and in [19].
On to `CP(=O)(O)CCC(N)C(=O)O` (centres undefined), for which the AC50 in experiment [11] is 50000 nM (active). The call in experiment [12], in experiment [13], in [14], in experiment [15], in experiment [16] and in experiment [17] was inactive. In addition, the call in experiment [18] and in experiment [19] was inactive.
With `C#CCN(C)[C@H](C)Cc1ccccc1`, the compound was classed as inactive in experiment [11], in experiment [13], in experiment [14], in [15], in experiment [16] and in experiment [17]. The call in experiment [18] and in [19] was inactive. Further, in [12], the half-maximal activity concentration (AC50) was 15000 nM (active).
As to `O=C(O)CNCP(=O)(O)O`, the compound was classed as inactive in experiment [11], in experiment [12], in experiment [13], in [14], in experiment [15] and in [16]. For the same compound, the call in [17] and in experiment [18] was inactive.
Regarding `CC1(C)[C@@H](C=C(Cl)Cl)[C@@H]1C(=O)O[C@@H](C#N)c1ccc(F)c(Oc2ccccc2)c1`, the concentration at half-maximal activity (AC50) in experiment [11] is 842 nM (active); in [12], 2350 nM (active); in experiment [13], 1950 nM (active); in [14], 7770 nM (active); in experiment [15] it was 1680 nM (active); in experiment [16] it was 1320 nM (active). For the same compound, the AC50 was 208 nM (active) in experiment [17] and 512 nM (active) in [18]. The compound was called inactive in experiment [19].

(Values after PubChem BioAssay (EPA / NIEHS).)
